TNAP act DEA – activates human TNAP at intermediate phosphate acceptor concentration | activation factor at 20 µM | 64,000 tested, under 10 active | P05186 | AID 813 | purified TNAP, CDP-star luminescence, 100 mM DEA, 30 min; active compounds read high; scale: 0 levamisole-inhibited, 1 vehicle-only enzyme;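 active = activation factor of at least 2 at 20 µM, relative to controls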
D1 allo mod – allosteric modulators of human D1 dopamine receptor | P21728 | HEK293 D1, CRE-luciferase, dopamine EC30 potentiation; actives deviate in either direction | B-score at 10 µM | hit rate 5.9% among 58,000 | AID 641;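 active = luminescence count or its row- and column-corrected plate score outside the 99.7% band of the plate's sample wells, on either side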
Target sequence (P21728 whole entry, looked up): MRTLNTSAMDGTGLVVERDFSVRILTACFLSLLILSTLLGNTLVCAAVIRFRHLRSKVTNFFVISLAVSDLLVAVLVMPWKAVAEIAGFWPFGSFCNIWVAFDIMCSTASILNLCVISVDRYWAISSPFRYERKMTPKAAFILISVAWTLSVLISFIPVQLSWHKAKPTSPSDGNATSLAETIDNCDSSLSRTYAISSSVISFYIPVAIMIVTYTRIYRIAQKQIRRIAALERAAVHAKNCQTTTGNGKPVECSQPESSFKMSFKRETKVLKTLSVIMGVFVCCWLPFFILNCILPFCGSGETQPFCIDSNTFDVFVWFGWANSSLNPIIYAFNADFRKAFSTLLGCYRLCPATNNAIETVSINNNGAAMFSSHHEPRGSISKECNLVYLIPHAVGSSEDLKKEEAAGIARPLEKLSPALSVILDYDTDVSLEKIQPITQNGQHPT
PLAP act – activators of human placental alkaline phosphatase | activation fold at 20 µM | hit rate 1.2% among 96,000 | AID 696 | purified PLAP enzyme, luminescent substrate read-out; active compounds read high | P05187; in the data active = activation fold above about 2
HePTP inh – inhibitors of human HePTP phosphatase; P35236; recombinant HePTP phosphatase activity, OD absorbance; inhibition, % at 20 µM; hit rate 0.64% among 110,000; in the data active = inhibition above about 50%;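 also: plate controls were vehicle for no effect and reference inhibitor for full effect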
hDAT+cocaine – modulates human dopamine transporter uptake under cocaine. LLC-PK1 hDAT cells, [14C]-dopamine uptake with cocaine IC80; actives deviate in either direction. B-score at 10 µM. hit rate 1.3% among 110,000. Q01959. AID 449768;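 active = Z score or B-score, a plate-position-corrected score, falls beyond the plate's 99.7% confidence bounds, in either direction; inactive = both scores lie inside the 99.7% bounds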;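 also: scored against the spread of the other compound wells on the same plate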
Calb biofilm kill – kills Candida albicans biofilms | inhibition, % at 6 µM | C. albicans biofilm + clotrimazole, Alamar Blue | hit rate 0.14% among 85,000;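 active = inhibition above 20%; inactive = inhibition below 20%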;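 also: preformed 24 hr biofilms exposed to compound for 48 hr; 0% = biofilm without compound and 100% = blank killed by clotrimazole plus chlorhexidine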
D1 mod confirm – confirmation of human D1 dopamine receptor allosteric modulators. HEK293 D1 CRE-luciferase, dopamine EC30 potentiation; active compounds read high. luminescence at 10 µM. shares compounds with D1 allo mod. hit rate 88% among 2,200;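 active = luminescence in either of two replicates above the same-plate mean plus 3 SD of the low-dose dopamine control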
D1 ag no DA – D1 (human) signaling in absence of dopamine; luminescence at 10 µM; hit rate 0.8% among 1,900; HEK293 D1 CRE-luciferase, luminescence, no dopamine; active compounds read high; AID 646; shares compounds with D1 allo mod; in the data active = luminescence above about 3900
Isoprot counter – counter-screen for D1 modulators: isoproterenol response in HEK293 cells. luminescence at 10 µM. shares compounds with D1 allo mod. HEK293 D1 CRE-luciferase, isoproterenol EC30 counter-screen; active compounds read high. hit rate 63% among 2,200;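 active = luminescence in either replicate above plate mean of wells with a partly effective reference agonist dose plus 3 SD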;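 also: isoproterenol raises cAMP through native beta-adrenoceptor Gs so signal bypasses D1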
* marks the source's active call; other numbers are inactive results; nt = not tested or not shown. The sample as a whole holds a higher share of hits than the screen did.

SMILES	TNAP act DEA	D1 allo mod	PLAP act	HePTP inh	hDAT+cocaine	Calb biofilm kill	D1 mod confirm	D1 ag no DA	Isoprot counter
COc1cccc(N2CCN(Cc3nc(N)nc(N4CCCc5ccccc54)n3)CC2)c1	0.9	4.9*	1.5	11	1.9	7	11368*	1496	3376*
Cc1ccc(CC2S/C(=N\N=C\c3ccc(N(C)C)cc3)NC2=O)cc1 (stereo not drawn)	nt	nt	nt	8	nt	nt	nt	nt	nt
Cc1cccc(/C(N)=N/OC(=O)COc2ccc3ccccc3c2)c1	nt	nt	nt	4	nt	nt	nt	nt	nt
CN(C)CCCNC(=O)c1ccc2sc3cc(=O)c(N)cc-3nc2c1	nt	nt	nt	6	nt	nt	nt	nt	nt
CCCSc1nc2c(cnn2-c2ccccc2)c(=O)[nH]1	1	11*	1.2	-3	-0.014	14	17784*	1636	3568*
CCOc1ccc(C2/C(=C(\O)c3ccc(Cl)cc3)C(=O)C(=O)N2c2cccnc2)cc1 (stereo not drawn)	nt	nt	nt	-6	nt	nt	nt	nt	nt
COc1ccc(-c2cc(-c3ccccc3)nc(N/N=C/c3ccc(O)cc3O)n2)cc1OC	nt	nt	nt	-9	nt	nt	nt	nt	nt
c1ccc(Nc2ccccc2Nc2ccccn2)nc1	0.8	0.47	nt	-4	0.69	7	nt	nt	nt
CCOC(=O)c1nn(-c2ccc(C)c(C)c2)c(=O)c2c(N)scc12	nt	nt	0.8	nt	-0.79	3	nt	nt	nt
COc1ccc(C2CC(C(F)(F)F)n3ncc(C(=O)N(C)Cc4ccccc4)c3N2)cc1OC (stereo not drawn)	nt	nt	nt	-18	nt	nt	nt	nt	nt
Cc1cc(Nc2ccc(C)c(Br)c2)n2nc(C)nc2n1	1	2.8*	nt	3	-1	3	7632	1564	2644
NC(=O)c1cc2ccc(O)cc2oc1=Nc1ccccc1	0.9	5.1*	1.1	5	-0.83	nt	5036	1960	2508
CNc1nc(SCc2ccccc2)nc(N2CCOCC2)n1	0.9	11*	0.8	6	0.18	8	24896*	1672	7984*
CCCc1nc(SCc2ccccc2Cl)n[nH]1	nt	nt	2.2*	nt	1	4	nt	nt	nt
C=CCn1c(SCC(=O)Nc2sc(C)c(C)c2C(=O)OCC)nnc1-c1sc(N)nc1C	0.9	2.7*	0.9	9	-0.15	7	10116*	1640	2904
COc1ccc(C(=O)Nc2ccc(-c3cn4ccsc4n3)cc2)cc1S(=O)(=O)N1CCOCC1	1	-0.0087	0.9	10	-0.51	5	nt	nt	nt
O=C(Cc1cccs1)Nc1ccccc1NC(=O)Cc1cccs1	0.8	4.9*	0.8	3	-0.21	7	5744	1712	2956
CCOc1ccc(CNCc2ccccc2OC)cc1	nt	nt	nt	-10	nt	nt	nt	nt	nt
COc1cc([C@@H]2c3cc4c(cc3[C@H](O)[C@H]3COC(=O)[C@H]23)OCO4)cc(OC)c1OC	1	7.1*	nt	-7	-0.99	10	8908*	1648	6772*
CC(=O)c1cc2c(cc1NS(=O)(=O)c1ccc(C)cc1)OCO2	nt	nt	0.9	nt	0.24	7	nt	nt	nt
Cc1nnc(NC(=O)CCC(=O)NCc2cccs2)s1	nt	nt	1.2	nt	-0.57	1	nt	nt	nt
CCOC(=O)c1c(N)nn(C(=O)C(C)C)c1-c1ccccc1	0.9	6.8*	1.7	-1	-0.45	2	18276*	1576	4740*
O=C1/C(=C/c2ccccc2[N+](=O)[O-])SC(=S)N1Cc1ccco1	nt	nt	nt	8	nt	nt	nt	nt	nt
O=C(NC(Cc1ccccc1)C(=O)OCC(=O)N1CCc2ccccc21)c1ccco1 (stereo not drawn)	nt	3.1*	0.8	nt	-0.032	8	5596	1648	2496
CCOc1ccccc1NC(=O)COc1cccc(-n2cnnn2)c1	0.9	3.1	nt	3	-1.8	-1	nt	nt	nt
SMILES	TNAP act DEA	D1 allo mod	PLAP act	HePTP inh	hDAT+cocaine	Calb biofilm kill	D1 mod confirm	D1 ag no DA	Isoprot counter
Cc1cc(NC(=O)c2ccc3c(c2)OCO3)no1	0.9	-2.1	0.8	4	-0.85	11	nt	nt	nt
O=c1c2cccc3c2c(nn1CN1CCOCC1)-c1ccccc1-3	0.9	5.3*	1.1	1	-0.14	nt	8092*	1824	3352*
O=c1oc2ccccc2c2c1ncn2-c1ccccc1	0.9	3.6*	0.9	12	-1.3	nt	9304*	1488	3532*
S=C(NC1CCCCC1)c1ccc2c(c1)OCO2	nt	nt	0.9	nt	-1.3	13	nt	nt	nt
CCCc1nc2oc3c(NCC4CCCO4)ncnc3c2c2c1COC(C)(C)C2 (stereo not drawn)	1	15*	1.4	6	1.4	11	19660*	nt	4428*
COc1cc(-c2ccc(NC(=O)c3ccc(Cl)cc3Cl)c(OC)c2)ccc1NC(=O)c1ccc(Cl)cc1Cl	nt	nt	nt	-1	nt	nt	nt	nt	nt
O=C1CCCC2=C1C(c1ccc([N+](=O)[O-])cc1)C1=C(CCCC1=O)O2	nt	nt	nt	4	nt	nt	nt	nt	nt
O=c1oc2ccccc2n1CCn1c2ccccc2c2nc3ccccc3nc21	0.9	-0.36	0.8	1	-0.0025	4	nt	nt	nt
C=CCn1c(=S)[nH]c2nc3c(cc2c1=O)CCCC3	0.9	6*	1	0	15*	10	13488*	1592	3104
CCCCn1c(NC(C)=O)c(C#N)c2nc3ccccc3nc21	0.9	3.8*	1.1	10	-0.37	6	11192*	1596	3048
COc1ccc(Nc2ncc3c(n2)CC(c2ccc(OC)cc2)CC3=O)cc1 (stereo not drawn)	0.9	7.5*	0.8	1	1	6	11768*	1536	4256*
CSc1nc(-c2ccco2)nn1S(=O)(=O)c1ccccc1	0.9	6.6*	1	-2	0.46	4	19196*	1648	4776*
CCCc1nc2oc3c(NCc4ccccn4)ncnc3c2c2c1COC(C)(C)C2	1	16*	1.5	-9	nt	6	19424*	nt	5392*
C/C=C/Cn1c(N2CCCCCC2)nc2c1c(=O)[nH]c(=O)n2C	0.9	15*	1.3	1	nt	11	16408*	1784	5480*
CC(=O)COc1ccc2c3c(c(=O)oc2c1)CCCC3	0.9	4.9*	1.3	-8	0.019	8	9956*	1048	3800*
CCC(=O)NNc1nc2c(c(=O)n1C1CCOC(C)(C)C1)C1(CCCCC1)Cc1ccccc1-2 (stereo not drawn)	nt	nt	nt	-2	nt	nt	nt	nt	nt
Cc1cccc(Cn2c(N(C)Cc3ccccc3)nc3c2c(=O)[nH]c(=O)n3C)c1	1.1	8*	1	-2	-0.97	14	19408*	1708	6232*
COc1ccc(CCNS(=O)(=O)c2ccc(Cl)cc2)cc1OC	nt	nt	nt	4	nt	nt	nt	nt	nt
CC(C)OC(=O)N1C2C=CC(C2)C1(C(F)(F)F)C(F)(F)F (stereo not drawn)	nt	nt	nt	4	nt	nt	nt	nt	nt
O=C(NCc1ccccc1Cl)C(=O)NC1CC1	nt	nt	nt	4	nt	nt	nt	nt	nt
CCOc1cc(S(=O)(=O)N(CC)CC)ccc1Br	0.9	12*	1	2	-0.36	-2	11820*	1708	3484*

Assay outcomes: PubChem, several laboratories
